Laboratory results taken from PubChem BioAssay (NCI).
About 79,000 compounds went through this panel and 15% of them were active in at least one assay; those are over-represented in the sample as a whole. Active and inactive are the calls of the source. Rule as the data show it: active = growth inhibition above about 70%; inactive = the rest.

Columns and labels:
[1] = NCI Yeast Anticancer Drug Screen. Data for the rad50 strain (AID 155);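 also: 0% = growth of vehicle-only cultures of the same strain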; conditions: S. cerevisiae rad50 strain growth inhibition, active compounds read high
Summary of the method: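 Vehicle-treated cultures provide the reference for the growth inhibition reported for compound-exposed, repair-deficient yeast.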

[2] = NCI Yeast Anticancer Drug Screen. Data for the mec2-1 strain (AID 157); conditions: S. cerevisiae mec2-1 strain, active compounds read high
Summary of the method: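 Yeast mec2-1 mutant treated with compound. Readout: growth inhibition vs vehicle controls.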

[3] = NCI Yeast Anticancer Drug Screen. Data for the sgs1 mgt1 strain (AID 161);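 also: 0% = growth of cultures given vehicle only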; conditions: S. cerevisiae sgs1 mgt1 strain, active compounds read high
Summary of the method: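 Mutant yeast exposed to compound; growth scored against vehicle-only wells.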

[4] = NCI Yeast Anticancer Drug Screen. Data for the cln2 rad14 strain (AID 165);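 also: 0% = growth equal to vehicle treated cultures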; conditions: S. cerevisiae cln2 rad14 strain, active compounds read high
Summary of the method: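 cln2 rad14 yeast strain; compound exposure; growth inhibition read vs vehicle controls.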

[5] = NCI Yeast Anticancer Drug Screen. Data for the bub3 strain (AID 167); conditions: S. cerevisiae bub3 mutant strain, active compounds read high
Summary of the method: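 Mutant yeast screening strain plus compound; vehicle-treated cultures serve as the 0% inhibition reference.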

[6] = NCI Yeast Anticancer Drug Screen. Data for the mlh1 rad18 strain (AID 175); conditions: S. cerevisiae mlh1 rad18 strain growth inhibition, active compounds read high
Summary of the method: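 Yeast w/ defined DNA-repair lesions; compound exposure; growth vs vehicle controls → % inhibition.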

[7] = at 5.0 µM (retest, dose inferred, filed as 0.5)
[8] = at 50.0 µM (retest, dose inferred, filed as 5.0)

Measured: growth inhibition

O=S(=O)(c1ccccc1)N1C2C3CCC(CC3)C21 (centres undefined)
inactive: [1]; [7] -1% | [1]; [8] -4% | [1]; at 50.0 µM 1.2% | [2]; [7] -11% | [2]; [8] -16% | [2]; at 50.0 µM 2.75% | [3]; [7] -3% | [3]; [8] -32% | [3]; at 50.0 µM 23% | [4]; [7] -1% | [4]; [8] 3% | [4]; at 50.0 µM 7.65% | [5]; [7] 14% | [6]; [7] -13% | [6]; [8] -5% | [6]; at 50.0 µM 1.5%
active: [5]; [8] 96% | [5]; at 50.0 µM 76.6%

CN(C)c1ccc(/C=C/c2cc[n+]3ccsc3n2)cc1
inactive: [1]; [7] -3% | [1]; [8] 69% | [2]; [7] 24% | [3]; [7] -10% | [4]; [7] -5% | [4]; [8] 63% | [5]; [7] 8% | [6]; [7] 2%
active: [1]; at 50.0 µM 90.8% | [2]; [8] 94% | [2]; at 50.0 µM 88% | [3]; [8] 93% | [3]; at 50.0 µM 92.2% | [4]; at 50.0 µM 72% | [5]; [8] 90% | [5]; at 50.0 µM 96.2% | [6]; [8] 85% | [6]; at 50.0 µM 97.2%

CCc1ccc2c(c1)N(CCCN(CCCl)CCCl)c1ccccc1S2
inactive: [1]; [7] -4% | [2]; [7] 44% | [2]; [8] 59% | [3]; [7] -4% | [4]; [7] -1% | [4]; [8] 53% | [5]; [7] -1% | [6]; [7] -2%
active: [1]; [8] 85% | [1]; at 50.0 µM 98.5% | [2]; at 50.0 µM 99.2% | [3]; [8] 89% | [3]; at 50.0 µM 98.6% | [4]; at 50.0 µM 96.8% | [5]; [8] 94% | [5]; at 50.0 µM 98.5% | [6]; [8] 94% | [6]; at 50.0 µM 98.6%

O=C(CBr)Nc1ccccc1Cl
active: [1]; [8] 99% | [1]; at 50.0 µM 99.3% | [2]; [8] 99% | [2]; at 50.0 µM 99.5% | [3]; [8] 98% | [3]; at 50.0 µM 99.1% | [4]; [8] 99% | [4]; at 50.0 µM 98.5% | [5]; [8] 99% | [5]; at 50.0 µM 99.5% | [6]; [8] 99% | [6]; at 50.0 µM 99.2%
inactive: [1]; [7] 19% | [2]; [7] -3% | [3]; [7] 40% | [4]; [7] 20% | [5]; [7] 23% | [6]; [7] 18%

FC(F)(F)c1nc2ccc(SSc3ccc4nc(C(F)(F)F)[nH]c4c3)cc2[nH]1
active: [1]; at 50.0 µM 96% | [2]; at 50.0 µM 93.8% | [3]; at 50.0 µM 96.6% | [4]; at 50.0 µM 92.3% | [5]; at 50.0 µM 95.5% | [6]; at 50.0 µM 97.2%
inactive: [1]; [7] -8% | [1]; [8] 17% | [2]; [7] 13% | [2]; [8] 20% | [3]; [7] -3% | [3]; [8] 12% | [4]; [7] 8% | [4]; [8] -32% | [5]; [7] 1% | [5]; [8] 14% | [6]; [7] 2% | [6]; [8] -6%

C[As](C)SCCC(CCCCC(=O)O)S[As](C)C (centres undefined)
inactive: [1]; [7] 27% | [1]; [8] 38% | [1]; at 50.0 µM 66.2% | [2]; [7] 27% | [2]; [8] 32% | [2]; at 50.0 µM 47% | [3]; [7] 2% | [3]; [8] -69% | [4]; [7] 5% | [4]; [8] -52% | [4]; at 50.0 µM 37.4% | [5]; [7] 2% | [5]; [8] -42% | [6]; [7] 39% | [6]; [8] 65% | [6]; at 50.0 µM 25.4%
active: [3]; at 50.0 µM 78.3% | [5]; at 50.0 µM 76.5%

CCc1cc2c(cc1O)C(C)(C)CCC2(C)C
inactive: [1]; [7] -1% | [1]; [8] 7% | [2]; [7] -2% | [2]; [8] -7% | [3]; [7] -3% | [3]; [8] 7% | [3]; at 50.0 µM 52.5% | [4]; [7] 5% | [4]; [8] 10% | [5]; [7] 3% | [5]; [8] 18% | [5]; at 50.0 µM 43% | [6]; [7] 0% | [6]; [8] 4%
active: [1]; at 50.0 µM 98% | [2]; at 50.0 µM 97.8% | [4]; at 50.0 µM 98% | [6]; at 50.0 µM 98%

CCOC(=O)c1ccccc1N
inactive: [1]; [7] 6% | [1]; [8] 4% | [1]; at 50.0 µM -2.65% | [2]; [7] 2% | [2]; [8] 1% | [2]; at 50.0 µM 1.2% | [3]; [7] -10% | [3]; [8] 1% | [3]; at 50.0 µM -5.7% | [4]; [7] 2% | [4]; [8] -4% | [4]; at 50.0 µM 45.8% | [5]; [7] 0% | [5]; [8] 6% | [5]; at 50.0 µM 7.7% | [6]; [7] -1% | [6]; [8] 4% | [6]; at 50.0 µM -17.9%
